From PubChem
BAZ2B block: inhibitors of human BAZ2B bromodomain. Q9UIF8. AlphaScreen BAZ2B-H3K14Ac peptide displacement. Potency, µM (titrated, usually from 114 µM), for inactives: at the highest dose activity change, negative = inhibition, hits mostly inhibitors. hit rate 4.4% among 360,000; also: % is scaled to controls: 0 for no effect and ±100 for the full control effect; nearly all actives have a fitted effect of over 60% in size
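Protein-peptide AlphaScreen: BAZ2B 50 nM, b-H3K14Ac 50 nM, 1x PBS pH 7.4 + 0.01% Tween-20. Preincubation 30 min RT; cpd 30 min RT (top 110 uM); beads 20 min RT, light-protected.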
L3MBTL1 block: blocks human L3MBTL1 | Q9Y468 | AlphaScreen L3MBTL1–H3K9me1 peptide binding | Potency, µM (highest dose often 57.1 µM), for inactives: at the highest dose activity, negative = inhibition, actives largely listed as inhibitors | hit rate 0.66% among 230,000 | AID 485360; also: % is scaled to controls: 0 for no effect and ±100 for the full control effect; nearly all actives have a fitted effect of over 60% in size
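Displacement of a biotinylated histone H3(1-15) peptide monomethylated at Lys9 (75 nM) from L3MBTL1 (50 nM) was measured by AlphaScreen after a 30 min room-temperature compound incubation; cefsulodin titration served as intraplate control.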
HP1b chromo inh: blocks HP1-beta chromodomain binding to methylated histone tails; P83916; hit rate 0.56% among 390,000; Potency, µM (series often up to 114 µM), for the others: top-dose activity change, negative = inhibition, hits mostly inhibitors; AlphaScreen HP1-beta / biotin-H3K9me3 peptide binding; also: nearly all actives have a fitted effect of over 70% in size
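Compound inhibition of the preformed complex between 50 nM HP1-beta and 50 nM biotinylated H3K9me3 peptide was read by AlphaScreen. Buffer was PBS pH 7.4 with 0.01% Tween-20. Incubations ran 30 min at room temperature, with 10 ug/mL donor/acceptor beads.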
G9a block: blocks human histone lysine methyltransferase G9a; G9a H3K9 monomethylation, AlphaScreen, 2 h; Q96KQ7; Potency, µM (doses to about 102 µM), without a hit: at the highest dose activity, negative = inhibition, hits mostly inhibitors; hit rate 8.8% among 350,000; also: % is scaled to controls: 0 for no effect and ±100 for the full control effect; nearly all actives have a fitted effect of over 75% in size
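G9a (20 nM) preincubated 15 min RT with compounds, then 500 nM biotinylated H3K9 peptide and 20 uM SAM added; 2 h RT reaction. Monomethyl-H3K9 product detected by AlphaScreen with anti-H3K9me1 antibody, streptavidin donor and anti-rabbit IgG acceptor beads.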
JMJD2A Tudor: inhibitors of human JMJD2A Tudor domain. O75164. AlphaScreen JMJD2A-Tudor / H3K4me3 peptide binding. Potency, µM (highest dose often 114 µM), inactives show top-dose activity change, negative = inhibition, actives largely listed as inhibitors. hit rate 4.4% among 390,000. AID 504339; also: % is scaled to controls: 0 for no effect and ±100 for the full control effect; nearly all actives have a fitted effect of over 50% in size
Numbers without * were called inactive; ? = inconclusive; . = no result given; [ ] = dose if it differs, or a comment. Sampled rows, rich in hits. Any-hit rate of the full collection: about 11%. Calls follow the shape of the dose curve; as a rule, active = well fitted inhibition curve with a large enough effect; inconclusive = small, poorly fitted or top-dose-only effect; inactive = no such curve, though single readings can be large or run the other way. Potency is read from the fitted curve at half-maximal effect.

SMILES	BAZ2B block	L3MBTL1 block	HP1b chromo inh	G9a block	JMJD2A Tudor
CCOc1cc(N2CCOCC2)c(OCC)cc1NC(=O)CCS(=O)(=O)c1ccc(Cl)cc1	.	0.0%	-16.7%	22.4µM*	-31.9%
Cc1nnc(N2CCC(C(=O)N3CCCCC3)CC2)c2nn(-c3ccccc3)c(C)c12	-5.4%	.	34.4%	-10.3%[59 µM]	-21.4%
COc1ccccc1NC(=O)CN1CC(=O)Nc2ccccc21	.	-7.0%	37.1%	20µM*	8.6%
CCN1CCN(C(=O)Nc2ccccc2OC)CC1	28.2µM*	39.8µM*	?	2.24µM*	2.24µM*
CC(C)Sc1nc2c(c(=O)[nH]c(=O)n2C)n1Cc1ccccc1	5.9%	1.2%	31.8%	12.5%	-5.4%
CCOC(=O)c1nnsc1NC(=O)Nc1ccc(OC)cc1	?	0.0%	22.5%	39.8µM*	-17.4%
COc1ccc(C(C)C(=O)c2ccc(O)cc2O)cc1 (stereo unspecified)	.	.	.	-9.8%[2.33 µM]	.
CC1CCN(C2CC(=O)N(c3ccccc3)C2=O)CC1 (stereo unspecified)	-21.5%	0.2%	61.7%	28.2µM*	-0.7%
O=S(=O)(Nc1ccc(F)cc1F)c1ccc(-n2cccn2)cc1	-6.5%	.	25.7%	-30.1%[59 µM]	1.0%
Cc1nn(C(C)C(=O)NNC(=S)Nc2ccc(Cl)cc2)c(C)c1[N+](=O)[O-] (stereo unspecified)	-4.6%	.	3.3%	8.91µM*	-21.8%
COc1cc(CN(C)C)cc(C=O)c1O	-11.9%	-0.8%	8.7%	.	-20.3%
COc1cc(C2C(=O)N(C3CCCCCC3)CC(=O)N2CCC2=CCCCC2)ccc1OC(C)C (stereo unspecified)	-3.6%	.	27.5%	-25.2%[59 µM]	-12.5%
CN1C(=O)/C(=C/c2ccc(O)c([N+](=O)[O-])c2)N(C)C1=S	22.4%	-10.8%	-34.7%	.	?
COc1ccc(C)cc1NC(=O)CSc1nnc(-c2ccccn2)n1Cc1ccco1	?	-17.3%	8.4%	-19.2%[59 µM]	?
O=C(C[n+]1ccc(C(=O)N/N=C/c2ccc(O)cc2)cc1)c1ccccc1	?	.	33.8%	14.1µM*	-21.9%
COc1ccc(N2CCN(CC(O)COC(c3ccccc3)c3ccccc3)CC2)cc1 (stereo unspecified)	44.7µM*	.	?	39.8µM*	44.7µM*
Cc1ccccc1-c1nc2c3ccccc3nc(=S)n2[nH]1	?	.	42.8%	3.6%	-16.4%
COc1ccc(OCC(O)CN(CC(O)COc2ccc(OC)cc2)c2cccc(O)c2)cc1 (stereo unspecified)	44.7µM*	.	-15.5%	50.1µM*	?
CCOc1ccc(NC(=O)Cn2c(=O)n(CCc3ccccc3)c(=O)c3c4c(sc32)CN(C(C)=O)CC4)cc1	3.7%	.	44.9%	15.1%[59 µM]	5.5%
Cc1ccc2c(c1)c1c3n2CCN=C3CCC1	.	3.9%	10.7%	17.8µM*	-24.2%
O=C(COc1ccc(S(=O)(=O)N2CCc3ccccc32)cc1Cl)NCc1ccccn1	79.4µM*	23.3%[11.4 µM]	-0.7%	14.1µM*	44.7µM*
C#CCOCCOCCOCCNc1nc(N2CCN(C(=O)[C@H](CC(N)=O)n3cc(C(N)[C@@H](C)CC)nn3)CC2)nc(N2CCN(C(=O)[C@H](CCC(=O)O)n3cc([C@@H](N)CCCCN)nn3)CC2)n1 (stereo partly specified)	.	-8.2%	13.9%	.	79.4µM*
Cc1ccc(C(=O)O)cc1-c1ccc(/C=C2\SC(=O)N(CC(=O)Nc3ccccc3)C2=O)o1	22.4µM*	?	?	7.08µM*	35.5µM*
CCCC[C@]12Cc3ccccc3[C@H](O1)C1=C(O2)C(=O)c2ccccc2C1=O	4.8%[22.9 µM]	.	.	18.6%[2.33 µM]	.
CCC(=O)O[C@@H](OP(=O)(CCCCc1ccccc1)CC(=O)N1C[C@H](C2CCCCC2)C[C@H]1C(=O)O)C(C)C (stereo partly specified)	.	.	.	-9.8%[12.7 µM]	.
SMILES	BAZ2B block	L3MBTL1 block	HP1b chromo inh	G9a block	JMJD2A Tudor
O=C(Nc1nnc(C2CC2)s1)c1cc2ccccc2o1	4.1%	5.2%	49.4%	14.1µM*	-3.4%
Nc1ccc2nc(CN3CCOCC3)[nH]c2c1	50.1µM*	.	34.7%	?	?
COC(=O)c1[nH]c2cccc(OC)c2c1NC(=O)CCN1CC(C)CC(C)C1 (stereo unspecified)	-21.9%	2.3%	48.8%	50.1µM*	-0.8%
CCCN1Cc2cccc(C(=O)Nc3cccc(C(=O)OCC)c3)c2C1=O	.	.	68.3%	14.3%[59 µM]	10.0%
COc1ccc(O[C@H]2C=C[C@@H](c3ccccc3)O[C@@H]2COC(=O)CC/C(C)=N/O[C@@H](C)CN2CCCCc3nc(C)c(C)cc32)cc1	-38.5%	-9.0%	.	35.5µM*	.
CCOc1cc(/C=N/NC(=O)CN2CCCCC2)ccc1OCc1cccc(Cl)c1	-37.4%	-18.0%	4.2%	-4.6%[59 µM]	-20.4%
CCCCC/C=C\C/C=C\CCCCCCCC(=O)NCC(=O)O	.	.	.	8.8%[59 µM]	.
COc1cc(/C=C2\C(=N)N3N=C(S(C)(=O)=O)SC3=NC2=O)ccc1OC(=O)c1cccs1	56.2µM*	.	30.8%	-24.7%	-3.5%
Cc1c(Cl)cccc1NC(=O)CSc1ccc(-c2ccccn2)nn1	5.2%	.	69.8%	-6.1%[59 µM]	?
O=c1c(C(c2ccccc2)c2c(O)sc3ccccc3c2=O)c(O)sc2ccccc12	28.2µM*	.	22.1%	?	-8.7%
COc1cccc(C(=O)N2CCN(C3CCN(Cc4ccccc4)CC3)CC2)c1OC	17.8µM*	.	22.4µM*	?	0.794µM*
C/C(=N\NC(=O)CSc1nc2ccccc2o1)c1ccc(O)cc1	-19.2%	-2.2%	19.3%	15.8µM*	-14.8%
CC(=O)N1CCc2c(sc(NC(=O)C3CCCN3S(=O)(=O)c3cccs3)c2C(N)=O)C1 (stereo unspecified)	-30.0%	9.3%	8.9%	?	-15.9%
COc1ccc(Cn2c(=S)[nH]c3ccsc3c2=O)cc1	6.7%	3.7%	52.4%	8.91µM*	-25.1%
O=C(Cc1c[nH]c2ccccc12)Nc1nc2ccccc2[nH]1	-29.9%	-18.5%	-6.7%	79.4µM*	?
O=C(c1cccs1)N1CCN(C2CCN(Cc3ccccc3)CC2)CC1	-2.4%	16.5%[11.4 µM]	22.1%	11.4%[12.7 µM]	6.3%
Cc1ccc(/C=C2\Sc3ccccc3C2=O)s1	8.91µM*	-20.1%	-15.7%	11.6%[0.501 µM]	-26.5%
CCC(=O)Nc1ccc(C(=O)NNC(=O)COc2cc(C)ccc2C)cc1	23.1%	3.8%	23.6%	10.6%[59 µM]	-12.3%
Cc1ccc2nc(CSc3nnc(NC(=O)COc4ccccc4F)s3)cc(=O)n2c1	7.6%	.	15.4%[57 µM]	17.8%[59 µM]	-10.4%
O=C(NC1CCCCC1)c1cc2c(cc1Cl)N1CCCCCC1=NS2(=O)=O	9.6%	3.6%	19.1%	50.1µM*	-2.4%
COc1cc(NS(=O)(=O)c2cc3[nH]c(=O)[nH]c3cc2C)cc(OC)c1OC	3.0%	.	18.2%[57 µM]	14.8%[59 µM]	-16.9%
COC(=O)C1=C(C)N(Cc2ccc(OC)cc2)C(=O)/C1=C\c1ccco1	12.6µM*	-29.2%	?	10µM*	39.8µM*
O=[N+]([O-])c1ccc(O)c(N=Cc2sc3ccccc3c2O)c1	14.1µM*	-17.0%	-35.1%	44.7µM*	44.7µM*
